Measurements from the supplement of paper PMC3545927.
The other results are listed elsewhere or left out. No count for the full screen is at hand.

Target: furin, P09958
Assay: furin cleavage Z-score vs untreated control; higher = more cleavage, active = 3.5 or more, inactive = 1 or less, 8 variable residues between constant flanks
Method in brief: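 Furin cleavage was scored on 8-mer peptides joined to a cDNA oligonucleotide and bound to magnetic beads at the N-terminus. Digestion with purified furin (1:10 enzyme:substrate, 0.01 ml, 50 mM HEPES pH 7.5, CaCl2, NaCl) lasted 7.5, 15 or 30 min. Freed DNA was tagged with adapters by PCR, sequenced and counted; the cleavage Z-score is the lowess-adjusted log count versus furin-free reactions, scaled by median absolute deviation.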

furin, P09958, sequence (P09958 whole entry): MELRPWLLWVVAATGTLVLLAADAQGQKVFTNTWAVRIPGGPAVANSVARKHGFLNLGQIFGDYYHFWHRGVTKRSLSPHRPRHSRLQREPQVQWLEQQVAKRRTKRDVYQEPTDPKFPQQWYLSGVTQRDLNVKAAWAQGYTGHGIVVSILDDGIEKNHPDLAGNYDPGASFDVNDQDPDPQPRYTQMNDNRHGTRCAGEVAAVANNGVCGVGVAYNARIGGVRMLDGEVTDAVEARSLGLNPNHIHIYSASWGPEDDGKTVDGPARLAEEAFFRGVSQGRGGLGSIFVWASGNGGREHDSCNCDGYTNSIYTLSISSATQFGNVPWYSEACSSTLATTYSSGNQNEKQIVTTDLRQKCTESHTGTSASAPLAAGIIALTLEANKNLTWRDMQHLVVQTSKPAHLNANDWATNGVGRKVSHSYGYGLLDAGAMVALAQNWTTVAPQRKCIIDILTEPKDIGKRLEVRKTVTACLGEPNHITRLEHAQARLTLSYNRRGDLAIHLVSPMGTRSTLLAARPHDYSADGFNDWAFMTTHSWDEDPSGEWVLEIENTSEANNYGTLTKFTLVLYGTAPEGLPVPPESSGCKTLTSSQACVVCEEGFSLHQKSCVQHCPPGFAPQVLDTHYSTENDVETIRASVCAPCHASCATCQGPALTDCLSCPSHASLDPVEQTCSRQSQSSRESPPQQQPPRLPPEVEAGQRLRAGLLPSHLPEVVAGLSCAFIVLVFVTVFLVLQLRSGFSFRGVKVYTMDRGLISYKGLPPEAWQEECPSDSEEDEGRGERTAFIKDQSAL

| Sequence | furin cleavage Z-score (7.5 min) | furin cleavage Z-score (15 min) | furin cleavage Z-score (30 min) |
| --- | --- | --- | --- |
| CAILSSLTVTAGNASASA [HC1134] | -0.227 (inactive) | -0.375 (inactive) | -0.271 (inactive) |
| CAIGGAGNNTAGNASASA [HC446] | 0.332 (inactive) | -0.689 (inactive) | 0.317 (inactive) |
| CAGSSSTSGIAGNASASA [HC1337] | 0.384 (inactive) | 0.604 (inactive) | -0.961 (inactive) |
| CAEVVTPTWVAGNASASA [HC160] | 0.0725 (inactive) | -1.35 (inactive) | -0.017 (inactive) |
| CARSRRRSRVAGNASASA [FS-3095] | 1.94 | 0.692 (inactive) | 3.48 |
| CAASRRRARVAGNASASA [FS-1187] | 3.47 | 3.01 | 4.72 (active) |
| CASPPRRARVAGNASASA [FS-1571] | 0.556 (inactive) | 0.566 (inactive) | 3.24 |
| CAVAARRARVAGNASASA [FS-307] | 1.69 | 3.8 (active) | 3.48 |
| CALASRGARVAGNASASA [FS-267] | -0.386 (inactive) | -0.302 (inactive) | 0.249 (inactive) |
| CAESDAAARVAGNASASA [HC1129] | -0.953 (inactive) | -0.591 (inactive) | -1.03 (inactive) |
| CAGKFLADGGAGNASASA [HC809] | -1.28 (inactive) | -0.358 (inactive) | -0.637 (inactive) |
| CAYLVAYQATAGNASASA [HC953] | -0.934 (inactive) | -0.739 (inactive) | -1.07 (inactive) |
| CALIVFPDLGAGNASASA [HC1450] | -0.678 (inactive) | -1.11 (inactive) | -0.0519 (inactive) |
| CARRRRHEGPAGNASASA [FS-2233] | 3.52 (active) | 4.96 (active) | 4.69 (active) |
| CARRRRASAPAGNASASA [FS-3062] | 7.44 (active) | 6.83 (active) | 5.33 (active) |
| CARRRRHSPPAGNASASA [FS-2453] | 5.59 (active) | 8.37 (active) | 6.78 (active) |

| Sequence | furin cleavage Z-score (7.5 min) | furin cleavage Z-score (15 min) | furin cleavage Z-score (30 min) |
| --- | --- | --- | --- |
| CARRRRHRSYAGNASASA [FS-2078] | 6.85 (active) | 11.1 (active) | 9.14 (active) |
| CARRRRPGGPAGNASASA [FS-2792] | -0.8 (inactive) | -0.454 (inactive) | 0.146 (inactive) |
| CARCTTPCSGAGNASASA [HC1953] | -0.496 (inactive) | -1.94 (inactive) | -0.955 (inactive) |
| CAENVTSTWVAGNASASA [HC2181] | 0.856 (inactive) | -1.06 (inactive) | 0.371 (inactive) |
| CAPGGGQIVGAGNASASA [HC173] | -0.67 (inactive) | -2.32 (inactive) | 0.322 (inactive) |
| CAVVVTSTWVAGNASASA [HC2150] | -0.0276 (inactive) | -0.308 (inactive) | -1.74 (inactive) |
| CAEVVTSLWVAGNASASA [HC2205] | 0.73 (inactive) | -1.3 (inactive) | -0.955 (inactive) |
| CAACTTPCSGAGNASASA [HC1943] | -1.45 (inactive) | -0.341 (inactive) | -0.2 (inactive) |
| CASTPCSAMLAGNASASA [HC2546] | 1.06 | 0.507 (inactive) | -0.199 (inactive) |
| CARHHRAAATAGNASASA [FS-2142] | -0.187 (inactive) | 1.63 | 1.18 |
| CARRRRAAATAGNASASA [FS-2784] | 8.16 (active) | 6.75 (active) | 5.42 (active) |
| CARSTRFAATAGNASASA [FS-2188] | -0.54 (inactive) | -0.334 (inactive) | 1.52 |
| CARRRRLLIKAGNASASA [FS-2597] | -0.832 (inactive) | -0.657 (inactive) | -0.82 (inactive) |
| CARSRRHSPHAGNASASA [FS-2462] | 9.64 (active) | 10.4 (active) | 9.06 (active) |
| CARRRRHTFKAGNASASA [FS-2374] | 6.02 (active) | 8.84 (active) | 8.36 (active) |
| CARSRRVQCHAGNASASA [FS-2091] | -0.135 (inactive) | -0.538 (inactive) | -0.773 (inactive) |
